Experimental data reported in PubChem BioAssay (Tox21).
Results filed as inconclusive are left out. The source made the active and inactive calls. Unless noted, calls come from the whole dose curve.

Experiments:
[1] = qHTS assay to identify small molecule agonists of the sonic hedgehog signaling (Shh) pathway (AID 1259368); note: series mostly up to about 92 µM; nearly all actives have a fitted effect of over 15% in size
In short: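 NIH/3T3-derived 3T3Gli1-Luc cells carrying a stably integrated Gli1 response element–firefly luciferase reporter were plated, left 4 hr at 37 C, then given compounds in DMSO for 24 hr. Luminescence was read 30 min after adding luciferase reagent.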

[2] = qHTS assay to identify small molecule antagonists of the sonic hedgehog signaling (Shh) pathway (AID 1259369); note: nearly all actives have a fitted effect of over 45% in size
In short: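 NIH/3T3-derived 3T3Gli1-Luc cells with stably integrated Gli1-Luc reporter were preincubated 4hr at 37 C, then given compounds in DMSO plus Shh conditioned medium and incubated 24hr. Firefly luciferase luminescence read after 30min reagent at room temperature.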

[3] = target: Estrogen receptor beta (Homo sapiens) (UniProt Q92731); experiment: qHTS assay to identify small molecule agonists of the estrogen receptor beta (ER-beta) signaling pathway (AID 1259377; active = well fitted activation curve with a large enough effect in the signal ratio in the repeat runs, not every such curve was filed as active; the % refers to the signal ratio)
In short: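 Read-out: beta-lactamase FRET fluorescence. Cell line: ER-beta-UAS-bla HEK293T in 2% charcoal-stripped FBS. Exposure: 16 hr at 37C. Substrate step: 2 h at room temperature.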

[4] = target: Estrogen receptor beta (Homo sapiens) (UniProt Q92731); experiment: qHTS assay to identify small molecule antagonists of the estrogen receptor beta (ER-beta) signaling pathway (AID 1259378; active = well fitted inhibition curve with a large enough effect in the signal ratio in the repeat runs, not every such curve was filed as active; the % refers to the signal ratio)
In short: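 Antagonist mode: compounds added to beta-lactamase reporter HEK293T ER-beta-UAS cells stimulated with E2 (1nM final), 16 hr at 37C. LiveBLAzer B/G FRET substrate, 2 hours room temperature, fluorescence read-out.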

[5] = qHTS assay to identify small molecule agonists of the androgen receptor (AR) signaling pathway in the presence of an antagonist - cell viability counter screen (AID 1259379; active = well fitted curve in the direction sought with a large enough effect in the repeat runs; an effect the other way counts as inactive or inconclusive; note: series mostly up to about 92 µM; nearly all actives have a fitted effect of over 25% in size)
In short: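 MDA-kb2 human breast carcinoma cells (stable MMTV-luciferase, AR/GR responsive) were seeded 3,000 cells/well, pre-incubated 5 hr at 37C without CO2, then given 3.0uM nilutamide and compounds at 15 concentrations for 16 hr. Viability was read by CellTiter-Fluor fluorescence.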

[6] = qHTS assay to identify small molecule agonists of the estrogen receptor beta (ER-beta) signaling pathway - cell viability counter screen (AID 1259380; active = well fitted curve in the direction sought with a large enough effect in the repeat runs; an effect the other way counts as inactive or inconclusive; note: nearly all actives have a fitted effect of over 30% in size)
In short: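 ER-beta-UAS-bla HEK293T cells in medium with 2% charcoal-stripped FBS were preincubated 6 hr at 37C, dosed with compound in DMSO for 16 hr, then after the bla read, CellTiter-Glo was added for 30 min at room temperature; luminescence recorded.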

[7] = qHTS assay to identify small molecule antagonists of the estrogen receptor beta (ER-beta) signaling pathway - cell viability counter screen (AID 1259382; active = well fitted curve in the direction sought with a large enough effect in the repeat runs; an effect the other way counts as inactive or inconclusive;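 note: HEK293T cells carrying ER-beta-UAS-bla reporter stimulated with estradiol; series mostly up to about 92 µM; nearly all actives have a fitted effect of over 55% in size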)
In short: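 ER-beta-UAS-bla HEK293T cells (2,000/well, 2% charcoal-stripped FBS) were pre-incubated 6 hr at 37C, then given compound plus 1nM final 17-beta-estradiol for 16 hr. Viability was read in the same wells by CellTiter-Glo luminescence after 30 min at room temperature.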

[8] = target: Estrogen receptor (Homo sapiens) (UniProt P03372); experiment: qHTS assay to identify small molecule agonists of the estrogen receptor alpha (ER-alpha) signaling pathway in the presence of an antagonist (AID 1259383); note: top concentration of the series differs between compounds; nearly all actives have a fitted effect of over 15% in size
In short: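 VM7Luc4E2 cells (endogenous full-length ER-alpha, 4×ERE-luciferase) were precultured 5 days in phenol red-free medium with 10% charcoal-stripped FBS, given 10.0nM ICI-182,780 (final), then treated with compounds at 15 concentrations for 22hr at 37C; luminescence read with ONE-Glo.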

[9] = qHTS assay to identify small molecule agonists or antagonists of the thyroid stimulating hormone receptor (TSHR) signaling pathway - wild type cell line counter screen (AID 1259384)
In short: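 Counter screen in untransfected Hek293: compounds (15-point titration, triplicate) plus phosphodiesterase inhibitor Ro20-1724 added after 18 h plating; 30 min RT. Intracellular cAMP via competitive d2/cryptate immunoassay, 1 h incubation.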

[10] = target: Thyrotropin receptor (Homo sapiens) (UniProt P16473); experiment: qHTS assay to identify small molecule antagonists of the thyroid stimulating hormone receptor (TSHR) signaling pathway (AID 1259385); note: nearly all actives have a fitted effect of over 20% in size
In short: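 Antagonist mode: compound-treated TSHR-expressing HEK293 cells were stimulated with 1.5 ng/mL TSH (final) in presence of Ro20-1724 for 30 min at RT. HTRF cAMP detection after 1 h; each compound tested at 15 concentrations, triplicate.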

[11] = qHTS assay to identify small molecule agonists of the estrogen receptor alpha (ER-alpha) signaling pathway in the presence of an antagonist - cell viability counter screen (AID 1259386; active = well fitted curve in the direction sought with a large enough effect in the repeat runs; an effect the other way counts as inactive or inconclusive;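 note: series mostly up to about 92 µM; cells exposed to compounds for 22 h at 37 °C before the viability read; nearly all actives have a fitted effect of over 30% in size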)
In short: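 VM7Luc4E2 cells (endogenous full-length ER-alpha, 4×ERE-luciferase) were held 5 days in phenol red-free medium with 10% charcoal-stripped FBS, plated, then given 10.0nM ICI-182,780 and compounds at 15 concentrations for 22hr at 37C; viability read by CellTiter-Fluor fluorescence.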

[12] = target: Progesterone receptor (Homo sapiens) (UniProt P06401); experiment: qHTS assay to identify small molecule agonists of the progesterone receptor (PR) signaling pathway (AID 1346784); note: nearly all actives have a fitted effect of over 30% in size
In short: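 Compounds were tested for PR agonism in HEK 293T cells bearing a beta-lactamase gene under UAS control. Treatment lasted 16 hr at 37C; signal came from fluorescence of a FRET substrate.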

[13] = target: Progesterone receptor (Homo sapiens) (UniProt P06401); experiment: qHTS assay to identify small molecule antagonists of the progesterone receptor (PR) signaling pathway (AID 1346795; active = well fitted inhibition curve with a large enough effect in the signal ratio in the repeat runs, not every such curve was filed as active; the % refers to the signal ratio)
In short: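 In HEK293T cells bearing the PR-UAS-bla reporter, compound effects on promegestone-driven (1 nM) beta-lactamase expression are assessed after 16 hr using a fluorescent FRET substrate incubated 2 hr at room temperature.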

[14] = qHTS assay to identify small molecule antagonists of the progesterone receptor (PR) signaling pathway - cell viability counter screen (AID 1346798; active = well fitted curve in the direction sought with a large enough effect in the repeat runs; an effect the other way counts as inactive or inconclusive; note: series mostly up to about 92 µM; nearly all actives have a fitted effect of over 50% in size)
In short: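 Following a 4 hr attachment, PR-UAS-bla HEK293T cells in charcoal-stripped FBS medium were exposed to compounds with R5020 for 16 hr; CellTiter-Glo was added and luminescence read after 30 min at room temperature.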

[15] = qHTS assay to identify small molecule antagonists of the TGF-beta/Smad signaling pathway - cell viability counter screen (AID 1346824; active = well fitted curve in the direction sought with a large enough effect in the repeat runs; an effect the other way counts as inactive or inconclusive; note: nearly all actives have a fitted effect of over 50% in size)
In short: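 Cytotoxicity counter-screen run in the same wells as the beta-lactamase Smad reporter read: CellTiter-Glo luminescence after 30 min at room temperature. HEK 293T SBE-bla cells had 5 hr compound exposure at 37 C with TGF-beta1 (0.25 ng/mL stock).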

[16] = qHTS assay to identify small molecule agonists of the TGF-beta/Smad signaling pathway - cell viability counter screen (AID 1346829; active = well fitted curve in the direction sought with a large enough effect in the repeat runs; an effect the other way counts as inactive or inconclusive; note: top concentration of the series differs between compounds; nearly all actives have a fitted effect of over 45% in size)
In short: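 Same-well cytotoxicity: CellTiter-Glo added after the 2 hr room-temperature beta-lactamase substrate step, luminescence measured 30 min later; cells had 5 hr of compound at 37 C.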

[17] = qHTS assay to identify small molecule agonists of the TGF-beta/Smad signaling pathway (AID 1346859; active = well fitted activation curve with a large enough effect in the signal ratio in the repeat runs, not every such curve was filed as active; the % refers to the signal ratio; note: series mostly up to about 77 µM)
In short: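 Each well held 4,000 SBE-bla HEK 293T cells incubated overnight before compound addition; 5 hr later the cleavable FRET substrate went on for 2 hr at room temperature, and fluorescence was read at two emissions.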

[18] = target: Androgen receptor (Homo sapiens) (UniProt P10275); experiment: qHTS assay to identify small molecule agonists of the androgen receptor (AR) signaling pathway in the presence of an antagonist (AID 1259381); note: nearly all actives have a fitted effect of over 15% in size
In short: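 MDA-kb2 human breast carcinoma cells carrying an MMTV-luciferase reporter (AR- and GR-responsive) were treated with compounds at 15 concentrations plus 3.0uM final nilutamide for 16hr at 37C without CO2; luminescence was read after ONE-Glo addition.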

[19] = qHTS assay to identify small molecule agonists of the progesterone receptor (PR) signaling pathway - cell viability counter screen (AID 1346799); note: nearly all actives have a fitted effect of over 45% in size
In short: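 Here, 3,000 PR-UAS-bla HEK293T cells per well were treated with compounds for 16 hr after a 6 hr preincubation at 37C and 5% CO2; cell viability is the CellTiter-Glo luminescence signal.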

[20] = target: Thyrotropin-releasing hormone receptor (Homo sapiens) (UniProt P34981); experiment: qHTS assay to identify small molecule antagonists of the thyrotropin-releasing hormone receptor (TRHR) signaling pathway (AID 1346877; active = well fitted inhibition curve with a large enough effect in the repeat runs, not every such curve was filed as active; note: series mostly up to about 51 µM)
In short: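 TRHR-expressing HEK293 cells were seeded, cultured 18 h at 37 °C, then loaded with calcium dye for 2 h. Compounds were pre-incubated 5 min at room temperature before 1 nM TRH (final) was added, and kinetic fluorescence was recorded for 3 min.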

Measured: Potency

Chain of Thyrotropin receptor (Homo sapiens) (P16473 whole entry, looked up): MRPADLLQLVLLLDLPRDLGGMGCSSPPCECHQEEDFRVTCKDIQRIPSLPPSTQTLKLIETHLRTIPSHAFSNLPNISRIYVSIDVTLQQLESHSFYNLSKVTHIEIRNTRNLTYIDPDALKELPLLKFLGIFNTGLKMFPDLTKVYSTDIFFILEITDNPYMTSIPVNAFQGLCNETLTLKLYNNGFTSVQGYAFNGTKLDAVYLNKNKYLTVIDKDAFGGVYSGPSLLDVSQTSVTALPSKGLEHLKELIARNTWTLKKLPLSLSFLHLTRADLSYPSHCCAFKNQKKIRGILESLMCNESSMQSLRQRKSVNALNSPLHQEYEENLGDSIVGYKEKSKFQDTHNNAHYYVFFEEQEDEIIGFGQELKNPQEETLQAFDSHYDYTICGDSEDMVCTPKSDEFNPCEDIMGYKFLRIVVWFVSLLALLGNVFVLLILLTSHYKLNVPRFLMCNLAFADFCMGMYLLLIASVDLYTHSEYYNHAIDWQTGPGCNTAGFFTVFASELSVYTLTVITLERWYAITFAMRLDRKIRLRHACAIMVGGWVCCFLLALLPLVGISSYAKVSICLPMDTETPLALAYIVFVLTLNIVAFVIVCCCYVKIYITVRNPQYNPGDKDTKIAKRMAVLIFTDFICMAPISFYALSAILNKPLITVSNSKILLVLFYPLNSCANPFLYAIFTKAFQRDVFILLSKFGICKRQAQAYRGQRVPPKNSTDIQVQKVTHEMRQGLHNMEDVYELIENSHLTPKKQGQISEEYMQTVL
Chain of Estrogen receptor beta (Homo sapiens) (Q92731 whole entry, looked up): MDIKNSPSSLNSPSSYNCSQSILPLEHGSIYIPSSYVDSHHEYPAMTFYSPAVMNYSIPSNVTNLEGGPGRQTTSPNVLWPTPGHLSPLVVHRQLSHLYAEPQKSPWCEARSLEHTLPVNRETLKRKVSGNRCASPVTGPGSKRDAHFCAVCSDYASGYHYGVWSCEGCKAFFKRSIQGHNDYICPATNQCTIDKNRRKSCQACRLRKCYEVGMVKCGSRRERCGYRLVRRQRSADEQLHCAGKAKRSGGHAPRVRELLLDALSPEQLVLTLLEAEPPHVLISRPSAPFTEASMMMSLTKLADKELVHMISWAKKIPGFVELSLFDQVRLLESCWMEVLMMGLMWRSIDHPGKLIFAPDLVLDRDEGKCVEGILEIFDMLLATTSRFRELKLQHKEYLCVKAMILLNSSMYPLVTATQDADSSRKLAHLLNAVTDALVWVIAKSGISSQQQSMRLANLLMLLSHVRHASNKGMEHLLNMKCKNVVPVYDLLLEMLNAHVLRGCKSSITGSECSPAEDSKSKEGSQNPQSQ
Chain of Thyrotropin-releasing hormone receptor (Homo sapiens) (P34981 whole entry, looked up): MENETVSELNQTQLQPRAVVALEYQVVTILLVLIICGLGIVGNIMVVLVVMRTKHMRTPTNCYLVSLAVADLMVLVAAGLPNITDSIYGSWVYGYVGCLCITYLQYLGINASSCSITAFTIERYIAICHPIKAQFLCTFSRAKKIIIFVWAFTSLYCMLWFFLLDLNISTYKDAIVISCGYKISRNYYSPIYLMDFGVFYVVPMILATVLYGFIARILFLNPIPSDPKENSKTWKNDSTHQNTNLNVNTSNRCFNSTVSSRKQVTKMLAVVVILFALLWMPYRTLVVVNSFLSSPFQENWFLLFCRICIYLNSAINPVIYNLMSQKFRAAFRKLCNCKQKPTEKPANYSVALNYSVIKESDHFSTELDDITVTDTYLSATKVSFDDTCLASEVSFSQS
Chain of Progesterone receptor (Homo sapiens) (P06401 whole entry, looked up): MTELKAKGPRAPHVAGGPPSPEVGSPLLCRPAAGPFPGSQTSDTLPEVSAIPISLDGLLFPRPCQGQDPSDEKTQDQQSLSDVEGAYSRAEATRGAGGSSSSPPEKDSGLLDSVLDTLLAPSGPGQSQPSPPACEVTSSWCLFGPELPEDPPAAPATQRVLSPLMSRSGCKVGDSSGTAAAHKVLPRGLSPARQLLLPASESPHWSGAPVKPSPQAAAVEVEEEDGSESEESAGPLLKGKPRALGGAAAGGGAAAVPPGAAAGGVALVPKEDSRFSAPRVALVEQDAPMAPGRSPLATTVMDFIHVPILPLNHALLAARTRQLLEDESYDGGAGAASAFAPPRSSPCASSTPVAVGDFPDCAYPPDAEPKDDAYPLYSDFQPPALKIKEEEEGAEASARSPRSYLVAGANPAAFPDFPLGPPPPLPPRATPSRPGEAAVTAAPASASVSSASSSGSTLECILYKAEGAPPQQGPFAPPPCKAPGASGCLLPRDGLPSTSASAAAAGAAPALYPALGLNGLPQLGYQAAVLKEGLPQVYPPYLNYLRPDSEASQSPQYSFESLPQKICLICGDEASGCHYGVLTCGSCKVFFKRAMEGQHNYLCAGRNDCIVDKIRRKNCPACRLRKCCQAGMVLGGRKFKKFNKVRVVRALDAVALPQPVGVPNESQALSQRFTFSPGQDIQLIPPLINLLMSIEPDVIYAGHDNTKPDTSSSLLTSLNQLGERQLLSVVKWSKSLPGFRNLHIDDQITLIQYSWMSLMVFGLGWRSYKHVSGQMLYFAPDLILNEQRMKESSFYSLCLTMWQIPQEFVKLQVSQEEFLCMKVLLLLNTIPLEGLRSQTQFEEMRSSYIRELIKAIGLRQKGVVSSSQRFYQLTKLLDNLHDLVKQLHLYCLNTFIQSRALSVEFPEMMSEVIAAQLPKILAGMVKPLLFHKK
Chain of Androgen receptor (Homo sapiens) (P10275 whole entry, looked up): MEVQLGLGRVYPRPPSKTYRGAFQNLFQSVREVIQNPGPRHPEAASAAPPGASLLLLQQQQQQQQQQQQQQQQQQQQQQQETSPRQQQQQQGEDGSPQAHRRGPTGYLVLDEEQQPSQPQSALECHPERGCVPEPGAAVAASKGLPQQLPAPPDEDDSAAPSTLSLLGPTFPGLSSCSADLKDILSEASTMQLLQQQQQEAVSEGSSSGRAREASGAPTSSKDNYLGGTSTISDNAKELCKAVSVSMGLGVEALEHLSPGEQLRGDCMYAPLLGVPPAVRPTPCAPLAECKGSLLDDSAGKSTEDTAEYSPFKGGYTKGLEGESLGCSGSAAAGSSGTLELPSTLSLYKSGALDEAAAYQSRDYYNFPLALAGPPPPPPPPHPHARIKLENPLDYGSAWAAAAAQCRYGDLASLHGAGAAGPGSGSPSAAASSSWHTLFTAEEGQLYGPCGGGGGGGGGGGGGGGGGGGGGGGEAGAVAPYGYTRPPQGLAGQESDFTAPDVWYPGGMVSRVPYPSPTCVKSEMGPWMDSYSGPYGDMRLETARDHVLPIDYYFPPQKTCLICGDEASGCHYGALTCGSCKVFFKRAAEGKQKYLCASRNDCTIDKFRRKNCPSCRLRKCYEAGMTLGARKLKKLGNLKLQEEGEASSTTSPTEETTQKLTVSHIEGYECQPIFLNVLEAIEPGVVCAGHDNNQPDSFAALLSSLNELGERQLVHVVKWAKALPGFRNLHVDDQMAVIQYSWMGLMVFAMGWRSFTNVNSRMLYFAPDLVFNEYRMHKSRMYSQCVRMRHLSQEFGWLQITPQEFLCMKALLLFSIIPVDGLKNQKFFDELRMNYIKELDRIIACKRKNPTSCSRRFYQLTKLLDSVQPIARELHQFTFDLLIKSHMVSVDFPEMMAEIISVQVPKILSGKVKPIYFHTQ
Chain of Estrogen receptor (Homo sapiens) (P03372 whole entry, looked up): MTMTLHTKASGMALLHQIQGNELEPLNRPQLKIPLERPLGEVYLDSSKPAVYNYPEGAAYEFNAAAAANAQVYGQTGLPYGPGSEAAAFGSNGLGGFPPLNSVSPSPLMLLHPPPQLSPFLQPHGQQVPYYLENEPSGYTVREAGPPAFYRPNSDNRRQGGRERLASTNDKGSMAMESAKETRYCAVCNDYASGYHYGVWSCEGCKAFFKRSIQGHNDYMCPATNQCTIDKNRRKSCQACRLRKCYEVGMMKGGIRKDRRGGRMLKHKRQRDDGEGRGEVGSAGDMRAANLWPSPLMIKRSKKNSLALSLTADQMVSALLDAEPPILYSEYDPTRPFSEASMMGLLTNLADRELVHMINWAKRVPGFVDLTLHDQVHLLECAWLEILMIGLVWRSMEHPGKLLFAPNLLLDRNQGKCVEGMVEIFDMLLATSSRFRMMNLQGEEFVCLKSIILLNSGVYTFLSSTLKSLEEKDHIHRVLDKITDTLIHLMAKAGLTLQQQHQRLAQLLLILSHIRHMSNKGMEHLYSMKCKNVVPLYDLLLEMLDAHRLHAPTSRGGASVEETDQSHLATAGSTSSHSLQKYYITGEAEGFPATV

NS(=O)(=O)c1ccc(NC(=O)CCC(=O)O)cc1
inactive: [1] | [2] | [3] | [4] | [5] | [6] | [7] | [8] | [9] | [10] | [11] | [12] | [13] | [14] | [15] | [16] | [17]

CC(=O)OC(C)OC(=O)C(C)c1ccc(-c2ccccc2)c(F)c1 (stereo not drawn)
inactive: [1] | [2] | [3] | [4] | [5] | [6] | [18] | [7] | [8] | [9] | [10] | [11] | [12] | [13] | [14] | [19] | [15] | [16] | [17]

COC(=O)CCCCCCCC(=O)OC
inactive: [1] | [2] | [3] | [4] | [5] | [6] | [7] | [8] | [9] | [10] | [12] | [13] | [14] | [15] | [16] | [17] | [20]

CC(C)NCC(O)COc1ccc(COCCOC(C)C)cc1 (stereo not drawn)
inactive: [1] | [2] | [3] | [4] | [5] | [6] | [18] | [7] | [8] | [9] | [10] | [11] | [13] | [14] | [19] | [15] | [16] | [17] | [20]

CC(C)(C)NC(N)=O
inactive: [1] | [2] | [3] | [4] | [5] | [6] | [18] | [7] | [8] | [9] | [10] | [11] | [12] | [13] | [14] | [19] | [15] | [16] | [20]

CC(=O)NCCCCCC(=O)O
inactive: [1] | [2] | [3] | [4] | [5] | [6] | [7] | [8] | [9] | [10] | [11] | [12] | [13] | [14] | [19] | [15] | [16] | [17] | [20]

CCC(C)NC(N)=O (stereo not drawn)
inactive: [1] | [2] | [3] | [4] | [5] | [6] | [18] | [7] | [8] | [9] | [10] | [11] | [14] | [19] | [15] | [16] | [17] | [20]

CCCC(=O)C(C)=O
inactive: [1] | [2] | [3] | [4] | [5] | [6] | [7] | [8] | [9] | [10] | [11] | [14] | [19] | [15] | [16] | [17]

OCCN(CCO)c1cccc(Cl)c1
inactive: [1] | [2] | [3] | [4] | [5] | [6] | [18] | [7] | [9] | [11] | [12] | [13] | [14] | [19] | [15] | [16] | [20]

Cc1cccc(C)c1NC(=O)c1ccccc1C(=O)O
inactive: [1] | [2] | [3] | [4] | [5] | [6] | [18] | [7] | [8] | [9] | [10] | [11] | [12] | [13] | [14] | [19] | [15] | [16] | [17] | [20]

COCCc1ccc(OCC2CO2)cc1 (stereo not drawn)
inactive: [1] | [2] | [3] | [4] | [5] | [6] | [18] | [8] | [9] | [10] | [11] | [12] | [13] | [14] | [19] | [15] | [16] | [17] | [20]

COCCOCCOCCOCCO
inactive: [1] | [2] | [3] | [4] | [5] | [6] | [18] | [7] | [8] | [9] | [10] | [11] | [12] | [13] | [14] | [19] | [15] | [16] | [20]

CC(C)NCC(O)COc1cccc2[nH]ccc12 (stereo not drawn)
inactive: [1] | [2] | [3] | [4] | [5] | [6] | [18] | [7] | [9] | [10] | [11] | [14] | [15] | [16] | [20]

C[C@H](CCC(=O)O)[C@H]1CC[C@H]2[C@@H]3C(=O)C[C@@H]4CC(=O)CC[C@]4(C)[C@H]3CC(=O)[C@]12C
inactive: [1] | [2] | [3] | [4] | [5] | [6] | [7] | [8] | [9] | [10] | [11] | [12] | [13] | [14] | [19] | [15] | [16] | [17] | [20]
